PubChem BioAssay (NCATS)
Results filed as inconclusive are left out. Entries that show only a call come without a potency. Active and inactive are the calls of the source. Calls come from the whole dose curve; as a rule, active = well fitted cell-killing curve with a large enough effect; inconclusive = small, poorly fitted or top-dose-only effect; inactive = flat fitted curve, though single readings scatter.

Assay: Cell Viability - LYMP2-026 (AID 989); note: nearly all actives have a fitted effect of over 50% in size
Details: LYMP2-026 lymphoblastoid cell viability, qHTS; series mostly up to 92.2 µM
Excerpt: NIH Chemical Genomics Center [NCGC]
NIH Molecular Libraries Screening Centers Network [MLSCN]
National Institutes of Environmental Health Sciences [NIEHS]
National Toxicology Program [NTP]
We have developed a 1536-well cell-based assay for quantitative high throughput screening (qHTS) against a number of cell lines to determine in vitro cytotoxicity of small molecules. This particular assay uses a human lymphoblastoid cell line (LYMP2-026) purchased from Coriell Institute for Medical Research.
NCGC Assay Protocol Summary:
The CellTiter-Glo luminescent cell viability assay (Promega) is a homogeneous method to measure the number of viable cells in culture. The end point readout of this assay is based on quantitation of intracellular ATP, an indicator of metabolic activity, using the luciferase reaction. Luciferase catalyzes the oxidation of beetle Luciferin to oxyluciferin and light in the presence of ATP. The luminescent signal is proportional to amount of ATP present.
Using the CellTiter-Glo luminescent cell viability assay, the amount of cellular ATP was measured in the lymphoblastoid cell line with complete culture medium following compound treatment for 24 hours. The assay was performed in opaque white Kalypsys 1536-well plates. In the screen, tetraoctylammonium bromide was used as positive control. Library compounds were measured for their ability to cause acute toxicity in the cell line, as reflected by a decrease in intracellular ATP levels, in a concentration-dependent manner. […] AC50 values were determined from concentration-response data modeled with the standard Hill equation.
qHTS protocol for CellTiter Glo lymphoblastoid cellular assay
[Step] [Parameter] [Value] [Description]
1. Reagent; 5 uL; 2500 lymphoblastoid cells/well
2. Time; 5 hr; 37 C incubation
4. Controls; 23 nL; Tetraoctylammonium bromide 6.4pM to 92 uM
5. Time; 24 hr; 37 C incubation
6. Reagent; 5 uL; CellTiter Glo reagent
7. Time; 30 min; Room Temperature
8. Detection; Luminescence; Viewlux plate reader
Keywords: cell viability, cytotoxicity, lymphoblastoid cell line, luminescence, NTPHTS, NTPHTS_NCGC, NIEHS, DSSTox, MLSMR, MLSCN, NIH Roadmap, qHTS, NCGC
Potency is the fitted concentration of half-maximal effect.

Structure (SMILES)	Potency
[Cl][In]([Cl])[Cl]	inactive
Oc1cccc(O)c1	inactive
Nc1ccc(S(=O)(=O)Nc2nccs2)cc1	inactive
C[C@]12C[C@H](O)[C@H]3[C@@H](CCC4=CC(=O)CC[C@@]43C)[C@@H]1CC[C@@H]2C(=O)CO	inactive
NC(=O)N/N=C/c1ccc([N+](=O)[O-])o1	inactive
Cc1cc2nc3c(=O)[nH]c(=O)nc-3n(C[C@H](O)[C@H](O)[C@H](O)CO)c2cc1C	inactive
CCCCOC(=O)c1ccc(O)cc1	inactive
O=C1c2c(O)cccc2Cc2cccc(O)c21	inactive
COC(=O)C1=C(C)NC(C)=C(C(=O)OC)C1c1ccccc1[N+](=O)[O-]	inactive
NCCNCCNCCNCCN	inactive
CC1(C)[C@@H]2CC[C@@]1(C)C(=O)C2	inactive
Cc1cc(CC(=O)O)n(C)c1C(=O)c1ccc(Cl)cc1	inactive
CC12CCC(CC1)C(C)(C)O2	inactive
CCCCCCCCCCCCOS(=O)(=O)O	inactive
COc1ccccc1O	inactive
NCCNCCNCCN	inactive
NC(=O)c1ncn([C@@H]2O[C@H](CO)[C@@H](O)[C@H]2O)n1	inactive
Cc1c(O)cccc1C(=O)N[C@@H](CSc1ccccc1)[C@H](O)CN1C[C@H]2CCCC[C@H]2C[C@H]1C(=O)NC(C)(C)C	50.1 µM (active)
O=C1O[C@H]([C@@H](O)CO)C(O)=C1O	inactive
